# Assay outcomes (PubChem)
# This is a sample that favours compounds with a hit; in the whole collection about 12% have one here.
# ALDH1A1 inh: qHTS Assay for Inhibitors of Aldehyde Dehydrogenase 1 (ALDH1A1); Aldehyde dehydrogenase 1A1 (Homo sapiens), P00352; Purified ALDH1A1, NADH fluorescence, propionaldehyde substrate; Potency, µM (titrated, usually from 75.3 µM), for the others: top-dose activity, negative = inhibition, actives largely listed as inhibitors; hit rate 7.3% among 220,000; active = well fitted inhibition curve with a large enough effect, not every such curve was filed as active; inconclusive = small, poorly fitted or top-dose-only effect, or another doubt; inactive = no such curve, though single readings can be large or run the other way;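 note: plate controls were no enzyme wells and a reference inhibitor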
# PLK1 PBD block: qHTS for Inhibitors of PLK1-PDB (polo-like kinase 1 - polo-box domain): Primary Screen; hit rate 2.8% among 360,000; AID 720504, 2013; Serine/threonine-protein kinase PLK1 (Homo sapiens), P53350; Plk1 PBD binding of FITC phosphopeptide, fluorescence polarization; Potency, µM, for inactives: max response, negative = inhibition, actives largely listed as inhibitors; note: series mostly up to about 57 µM; nearly all actives have a fitted effect of over 65% in size
# Target sequence (P53350 whole entry, looked up, the tested form may be a part): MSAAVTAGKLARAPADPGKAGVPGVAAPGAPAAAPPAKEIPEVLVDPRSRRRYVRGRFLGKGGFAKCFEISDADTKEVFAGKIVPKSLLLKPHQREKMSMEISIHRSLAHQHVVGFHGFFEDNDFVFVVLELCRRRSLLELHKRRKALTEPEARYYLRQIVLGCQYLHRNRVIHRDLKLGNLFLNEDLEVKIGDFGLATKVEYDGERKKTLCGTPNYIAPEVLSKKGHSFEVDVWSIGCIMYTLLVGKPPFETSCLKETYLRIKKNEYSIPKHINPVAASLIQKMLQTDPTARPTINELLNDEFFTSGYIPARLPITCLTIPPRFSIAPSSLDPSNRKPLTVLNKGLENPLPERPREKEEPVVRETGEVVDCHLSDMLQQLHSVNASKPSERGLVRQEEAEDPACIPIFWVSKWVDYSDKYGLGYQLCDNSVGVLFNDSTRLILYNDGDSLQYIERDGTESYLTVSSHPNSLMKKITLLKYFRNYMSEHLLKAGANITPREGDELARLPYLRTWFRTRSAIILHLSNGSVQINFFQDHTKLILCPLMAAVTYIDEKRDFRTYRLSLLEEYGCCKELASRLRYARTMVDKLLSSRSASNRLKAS
# Gal4-VP16 FLuc: VP16 counterscreen qHTS for inhibitors of ROR gamma transcriptional activity | AID 2546, 2010 | Drosophila S2 Gal4-VP16 UAS-luciferase, luminescence, 20 h | Potency, µM (highest dose often 53.6 µM), for the others: at the top dose activity, negative = inhibition, most hits filed as inhibitors | hit rate 3.5% among 310,000;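 note: Gal4-VP16 expression switched on by copper sulfate through the metallothionein promoter; nearly all actives have a fitted effect of over 50% in size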
# Sfp inh: qHTS Assay for Inhibitors of Bacillus subtilis Sfp phosphopantetheinyl transferase (PPTase); 4'-phosphopantetheinyl transferase ffp (Bacillus subtilis), Q9F4F7; Biochemical Sfp PPTase activity, qHTS; Potency, µM, without a hit: largest response in the series, negative = inhibition, hits mostly inhibitors; hit rate 3.5% among 310,000; AID 1490, 2009;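 note: the enzyme is Sfp with the accession as filed and its product quenches rhodamine fluorescence; 0% = enzyme reaction without inhibitor and -100% = no enzyme wells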
#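 Compounds were incubated with enzyme (final 15 nM) for 15 min at room temperature before substrate addition started the reaction. Fluorescence at 525 nm excitation, 598 nm emission was recorded immediately and after 30 minutes.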
# RORg inh: qHTS for inhibitors of ROR gamma transcriptional activity; Nuclear receptor ROR-gamma (Mus musculus), P51450; Drosophila S2 Gal4-RORgamma UAS-luciferase reporter, 20 h; Potency, µM (titrated, usually from 53.6 µM), for the others: top-dose activity change, negative = inhibition, usual class: inhibitors; hit rate 5.4% among 310,000; AID 2551, 2010; note: nearly all actives have a fitted effect of over 60% in size
#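 Stably transfected Drosophila Schneider cells are the test system, with ROR gamma fused to Gal4 and luciferase under UAS control; luminescence is read after 20 hr of 700 uM copper sulfate induction at ambient temperature.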
# The depositor's hits bear a star; ? = inconclusive; / = not tested or not shown; ! = not active in a repeat; [ ] = another dose, or the depositor's remark. Unless noted, calls come from the whole dose curve; as a rule, active = well fitted curve in the direction sought with a large enough effect; inconclusive = small, poorly fitted or top-dose-only effect, or another doubt; inactive = no such curve, though single readings can be large; an effect the other way counts as inactive or inconclusive. Unless noted, % is set by controls: 0 for no effect and ±100 for the full control effect; potency is the fitted concentration of half-maximal effect.
SMILES,ALDH1A1 inh,PLK1 PBD block,Gal4-VP16 FLuc,Sfp inh,RORg inh
COc1ccccc1C(=O)Nc1ccc2c(c1)nc1n2CCN(C2CCCCC2)C1,/,17µM*,-15%,-5%,-14%
Fc1ccc(CN2CCCCCCC2)cc1F,18µM*,-1%,-7%,-10%,-23%
CNC(=S)NCCc1ccc(OC)cc1,-2%,-5%,6%,-28%,?
O=C(O)c1cccc(N2C(=O)CSC2=S)c1,/,-12%,5%,3%,-42%
COC(=O)C(NC(C)=O)(Nc1ccc(Br)cn1)C(F)(F)F (stereo not given),7.1µM*,-3%,-4%,12%,14%
O=C(OCc1cn([C@H]2C[C@H](c3ccccc3)N(Cc3cccs3)C[C@@H]2O)nn1)c1ccccc1,/,-2%,/,/,/
COc1cccc(C(=O)N(Cc2ccco2)Cc2cc3cccc(C)c3[nH]c2=O)c1,14µM*,-2%,-12%,2%,-32%
CCCOc1ccc(CSc2nc3ccccc3[nH]2)cc1,9%,-2%,6.3µM*,16%,?
CC(=O)c1c(C)n(C)c2ccc(OC(=O)c3ccco3)cc12,?,-8%,-2%,10%,-5%
CN(Cc1cn(-c2ccccc2)nc1-c1cc2ccccc2o1)C(=O)CCC(=O)O,?,4.2µM*,-10%,16%,?
COc1ccc(-c2nc3cc(NC(=S)NC(=O)Cc4ccccc4)ccc3o2)cc1,11µM*,-1%,2.5µM*,-8%,4.5µM*
CCN1CCN(CCOc2ccc(Br)cc2C)CC1,-4%,-2%,3%,50µM*,4%
Oc1ccc(C2=Nn3c(nnc3-c3ccco3)SC2)cc1O,8.9µM*,?,-8%[0.365 µM],?,0%
O=C1NC(=S)/C(=C\c2ccc(-c3ccccc3Cl)o2)S1,?,13µM*,?,50µM*,?
CCCc1nc2cc(C)c(Br)c(C)n2c1Cc1ccc(OC)cc1C,/,-5%,/,/,/
O=C(O)Cn1c2ccccc2c2n[nH]c(=S)nc21,/,27µM*,9%,45µM*,-35%[1.91 µM]
C=CCNC(=S)NNC(=O)C(CCCC)CC(C)O (stereo not given),1%,-6%,-5%,7%,-29%
Cc1ccc(/C=N\NC(=O)Cc2cccn2C)o1,?,-10%,13%,40µM*,3%
CCOc1ccc(NC(=O)/C(=C\c2ccc(OC(C)=O)c(OC)c2)NC(C)=O)cc1,10µM*,1%,-2%,-12%,26%
COc1ccc(CCNC(=O)/C=C/C(=O)O)cc1OC,25µM*,-14%,10%[10 µM],-6%,-9%
C=CCn1c(SCc2ccc(F)cc2)nc2c1c(=O)[nH]c(=O)n2C,?,-24%,0%,-17%,37%
Cn1c(NCCN2CCCC2)nc2cc(-c3ccsc3)sc2c1=O,/,-10%,/,/,/
O=C1CN(CC(=O)Nc2ccc(SC(F)F)cc2)CCN1,-5%,?,3%,4%,20%
CCC(=O)NC(=S)Nc1ccc(NC(=O)c2ccco2)c(OC)c1,-10%,-8%,?,-21%,13µM*
Cc1onc(-c2c(F)cccc2Cl)c1C(=O)Nc1nc2ccccc2[nH]1,?,-8%,?,1%,2.8µM*
CC(=O)Nc1cccc(NC(=O)Nc2ccc(C(C)=O)cc2)c1,16%,-3%,0%,4%,-19%
CCN(CC)C(=O)Cn1cc(C(=O)C(=O)Nc2ccc3c(c2)OCCO3)c2ccccc21,/,-3%,2%,0%,8%
O=C(/C=C/c1ccco1)N1CCC(Cc2ccccc2)CC1,20µM*,?,8%,?,?
CCN[C@@H]1C[C@H](C)S(=O)(=O)c2sc(S(N)(=O)=O)cc21,13%[20.9 µM],/,-7%[17 µM],24%,-1%[16.9 µM]
